Experimental findings from the supplement of paper PMC12819154, “High-throughput peptide-centric local stability assay extends protein–ligand identification to membrane proteins, tissues and bacteria” (Nature Structural & Molecular Biology, 2025) are described below.

UniProt Q6ICG6, sequence (Q6ICG6 whole entry): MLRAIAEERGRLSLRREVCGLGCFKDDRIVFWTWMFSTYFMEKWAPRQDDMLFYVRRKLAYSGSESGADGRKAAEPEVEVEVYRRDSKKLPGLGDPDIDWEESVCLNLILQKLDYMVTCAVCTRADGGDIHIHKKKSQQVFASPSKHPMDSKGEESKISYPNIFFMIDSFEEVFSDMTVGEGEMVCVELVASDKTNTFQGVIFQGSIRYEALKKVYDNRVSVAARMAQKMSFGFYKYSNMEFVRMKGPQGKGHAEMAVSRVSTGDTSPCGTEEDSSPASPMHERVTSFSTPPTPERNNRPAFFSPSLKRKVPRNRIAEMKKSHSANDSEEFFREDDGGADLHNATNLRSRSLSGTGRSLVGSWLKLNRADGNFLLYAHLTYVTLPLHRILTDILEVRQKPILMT
UniProt Q9UKE5, sequence (Q9UKE5 whole entry, looked up): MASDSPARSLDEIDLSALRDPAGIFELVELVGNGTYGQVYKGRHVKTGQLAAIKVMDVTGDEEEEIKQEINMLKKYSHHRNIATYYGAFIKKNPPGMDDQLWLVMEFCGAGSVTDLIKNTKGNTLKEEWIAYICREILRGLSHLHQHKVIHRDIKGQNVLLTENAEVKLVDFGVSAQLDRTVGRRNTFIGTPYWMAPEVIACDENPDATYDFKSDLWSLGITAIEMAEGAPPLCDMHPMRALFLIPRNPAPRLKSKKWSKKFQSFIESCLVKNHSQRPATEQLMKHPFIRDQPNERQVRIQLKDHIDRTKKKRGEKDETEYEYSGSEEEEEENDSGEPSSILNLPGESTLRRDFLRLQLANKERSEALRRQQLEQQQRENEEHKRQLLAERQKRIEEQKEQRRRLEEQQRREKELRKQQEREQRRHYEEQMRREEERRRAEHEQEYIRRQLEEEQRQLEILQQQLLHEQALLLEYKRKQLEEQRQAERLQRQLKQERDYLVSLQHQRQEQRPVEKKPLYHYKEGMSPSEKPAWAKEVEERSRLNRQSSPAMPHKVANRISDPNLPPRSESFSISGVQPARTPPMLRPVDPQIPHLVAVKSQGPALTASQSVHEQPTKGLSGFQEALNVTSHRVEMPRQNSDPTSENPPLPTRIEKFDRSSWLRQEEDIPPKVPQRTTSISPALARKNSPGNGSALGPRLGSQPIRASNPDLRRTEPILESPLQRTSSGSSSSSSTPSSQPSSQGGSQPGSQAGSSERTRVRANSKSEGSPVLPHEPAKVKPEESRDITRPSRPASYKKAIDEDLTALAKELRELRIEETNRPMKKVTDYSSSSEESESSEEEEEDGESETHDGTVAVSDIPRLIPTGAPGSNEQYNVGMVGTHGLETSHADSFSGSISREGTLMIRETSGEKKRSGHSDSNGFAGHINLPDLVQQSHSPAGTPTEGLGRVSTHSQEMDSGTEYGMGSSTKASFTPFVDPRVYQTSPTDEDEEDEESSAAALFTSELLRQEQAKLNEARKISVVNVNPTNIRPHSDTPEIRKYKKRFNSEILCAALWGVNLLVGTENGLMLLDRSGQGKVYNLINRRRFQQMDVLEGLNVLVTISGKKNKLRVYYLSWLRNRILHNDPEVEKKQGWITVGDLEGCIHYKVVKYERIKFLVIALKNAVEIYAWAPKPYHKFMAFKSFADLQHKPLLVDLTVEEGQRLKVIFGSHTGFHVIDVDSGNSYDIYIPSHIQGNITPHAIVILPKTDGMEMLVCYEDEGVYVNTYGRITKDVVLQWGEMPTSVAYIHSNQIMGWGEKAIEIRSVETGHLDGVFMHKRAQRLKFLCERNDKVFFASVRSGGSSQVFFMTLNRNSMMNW
UniProt P19784, sequence (P19784 whole entry, looked up): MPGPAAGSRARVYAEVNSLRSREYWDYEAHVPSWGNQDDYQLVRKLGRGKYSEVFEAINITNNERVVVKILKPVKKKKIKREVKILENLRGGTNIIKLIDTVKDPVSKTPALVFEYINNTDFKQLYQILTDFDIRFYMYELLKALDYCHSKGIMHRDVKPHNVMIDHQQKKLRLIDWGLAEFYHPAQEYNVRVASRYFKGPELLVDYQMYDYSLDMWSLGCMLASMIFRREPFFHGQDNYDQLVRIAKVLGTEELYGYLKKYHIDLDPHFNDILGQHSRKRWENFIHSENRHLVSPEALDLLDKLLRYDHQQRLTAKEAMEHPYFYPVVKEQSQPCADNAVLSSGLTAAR
UniProt Q12851, sequence (Q12851 whole entry): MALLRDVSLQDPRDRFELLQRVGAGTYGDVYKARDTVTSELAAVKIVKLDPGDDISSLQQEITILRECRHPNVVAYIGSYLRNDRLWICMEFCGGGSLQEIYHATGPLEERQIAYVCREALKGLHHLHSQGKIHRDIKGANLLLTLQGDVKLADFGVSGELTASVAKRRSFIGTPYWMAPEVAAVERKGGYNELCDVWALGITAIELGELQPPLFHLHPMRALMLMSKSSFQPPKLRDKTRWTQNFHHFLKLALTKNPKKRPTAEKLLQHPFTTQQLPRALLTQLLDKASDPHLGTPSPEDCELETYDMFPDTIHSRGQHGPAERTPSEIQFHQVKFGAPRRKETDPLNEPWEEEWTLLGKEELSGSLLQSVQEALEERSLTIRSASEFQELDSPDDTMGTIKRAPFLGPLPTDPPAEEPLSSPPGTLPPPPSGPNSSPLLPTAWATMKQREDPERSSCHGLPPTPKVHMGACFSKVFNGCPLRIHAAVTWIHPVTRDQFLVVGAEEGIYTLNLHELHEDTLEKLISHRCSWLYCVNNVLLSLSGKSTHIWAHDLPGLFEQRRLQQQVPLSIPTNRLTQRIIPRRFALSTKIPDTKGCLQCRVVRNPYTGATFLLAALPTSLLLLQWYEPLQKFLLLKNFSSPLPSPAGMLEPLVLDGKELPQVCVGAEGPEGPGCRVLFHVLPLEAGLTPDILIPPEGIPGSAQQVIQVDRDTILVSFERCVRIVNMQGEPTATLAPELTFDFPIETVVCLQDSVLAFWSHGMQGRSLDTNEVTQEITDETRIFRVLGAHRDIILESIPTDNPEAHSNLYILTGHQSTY
UniProt Q00535, sequence (Q00535 whole entry, looked up): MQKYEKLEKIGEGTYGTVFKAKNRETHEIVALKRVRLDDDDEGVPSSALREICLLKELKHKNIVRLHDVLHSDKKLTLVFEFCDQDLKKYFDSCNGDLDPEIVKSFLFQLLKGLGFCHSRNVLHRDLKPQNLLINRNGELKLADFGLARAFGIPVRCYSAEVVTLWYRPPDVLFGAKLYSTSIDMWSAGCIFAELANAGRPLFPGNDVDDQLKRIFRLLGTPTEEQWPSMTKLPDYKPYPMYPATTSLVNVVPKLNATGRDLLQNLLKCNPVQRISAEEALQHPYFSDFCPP
UniProt P12956, sequence (P12956 whole entry): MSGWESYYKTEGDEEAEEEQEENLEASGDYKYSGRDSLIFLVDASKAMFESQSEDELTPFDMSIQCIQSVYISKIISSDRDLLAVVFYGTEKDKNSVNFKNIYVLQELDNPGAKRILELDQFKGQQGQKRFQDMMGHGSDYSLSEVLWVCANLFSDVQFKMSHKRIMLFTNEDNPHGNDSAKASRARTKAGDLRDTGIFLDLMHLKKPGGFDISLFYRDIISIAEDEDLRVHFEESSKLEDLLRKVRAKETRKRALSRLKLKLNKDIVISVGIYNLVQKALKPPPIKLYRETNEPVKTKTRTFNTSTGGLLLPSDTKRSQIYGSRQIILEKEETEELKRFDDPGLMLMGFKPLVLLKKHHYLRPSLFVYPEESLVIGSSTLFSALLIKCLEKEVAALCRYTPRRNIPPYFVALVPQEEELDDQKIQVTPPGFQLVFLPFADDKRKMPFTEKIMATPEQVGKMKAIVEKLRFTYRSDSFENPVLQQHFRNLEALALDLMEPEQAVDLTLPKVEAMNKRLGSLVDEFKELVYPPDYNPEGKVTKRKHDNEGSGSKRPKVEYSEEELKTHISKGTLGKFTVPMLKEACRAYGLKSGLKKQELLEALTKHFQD
UniProt P53671, sequence (P53671 whole entry, looked up): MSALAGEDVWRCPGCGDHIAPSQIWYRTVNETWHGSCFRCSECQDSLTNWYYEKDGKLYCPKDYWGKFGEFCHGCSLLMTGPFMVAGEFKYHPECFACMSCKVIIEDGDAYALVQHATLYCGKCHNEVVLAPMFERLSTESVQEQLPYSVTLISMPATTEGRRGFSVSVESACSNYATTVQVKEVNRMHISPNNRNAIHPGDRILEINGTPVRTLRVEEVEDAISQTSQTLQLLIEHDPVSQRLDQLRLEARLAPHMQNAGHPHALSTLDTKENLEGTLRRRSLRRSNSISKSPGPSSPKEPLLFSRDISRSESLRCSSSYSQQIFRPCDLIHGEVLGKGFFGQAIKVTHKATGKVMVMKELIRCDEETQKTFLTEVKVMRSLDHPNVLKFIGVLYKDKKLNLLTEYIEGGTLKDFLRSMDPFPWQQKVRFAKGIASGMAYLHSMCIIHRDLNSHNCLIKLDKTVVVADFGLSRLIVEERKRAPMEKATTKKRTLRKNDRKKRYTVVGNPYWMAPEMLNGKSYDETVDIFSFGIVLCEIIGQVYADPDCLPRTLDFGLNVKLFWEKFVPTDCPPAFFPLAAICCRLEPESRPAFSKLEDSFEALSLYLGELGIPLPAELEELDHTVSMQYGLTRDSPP
UniProt P48739, sequence (P48739 whole entry): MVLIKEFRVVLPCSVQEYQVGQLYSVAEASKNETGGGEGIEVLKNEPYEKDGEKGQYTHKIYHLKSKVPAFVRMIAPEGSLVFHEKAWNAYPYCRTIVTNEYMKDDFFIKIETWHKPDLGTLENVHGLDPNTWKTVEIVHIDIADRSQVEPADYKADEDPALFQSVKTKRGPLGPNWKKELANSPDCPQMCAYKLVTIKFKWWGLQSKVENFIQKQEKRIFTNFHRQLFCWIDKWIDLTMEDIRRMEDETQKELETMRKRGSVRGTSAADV
UniProt Q99497, sequence (Q99497 whole entry): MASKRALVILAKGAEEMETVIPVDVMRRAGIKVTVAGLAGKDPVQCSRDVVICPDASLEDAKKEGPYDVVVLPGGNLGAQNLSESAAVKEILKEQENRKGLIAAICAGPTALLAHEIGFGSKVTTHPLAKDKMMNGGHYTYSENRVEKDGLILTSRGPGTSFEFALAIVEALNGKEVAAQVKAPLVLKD

Compound in this assay: CN[C@@H]1C[C@H]2O[C@@](C)([C@@H]1OC)n1c3ccccc3c3c4c(c5c6ccccc6n2c5c31)C(=O)NC4 [staurosporine]
The experiment in a line: log2 fold change of tryptic peptide abundance, ligand vs vehicle (limited proteolysis) (log2 ratio); higher = more trypsin-susceptible (destabilized). As to conditions: ligand concentration: 20 uM; sample: K562 cleared lysate; digestion: 4 min, 22 C (HT-PELSA RT4min, Orbitrap Astral).
Regarding “NQO1 (peptide sequence: SIPTDNQIK, peptide start residue: 263) (UniProt P15559)”, the log2 fold change worked out at 0.728.

Consider “GSTP1 (peptide sequence: MPPYTVVYFPVRGR, peptide start residue: 1) (UniProt P09211)”, for which the log2 fold change worked out at 0.55. Consider “TNIK (peptide sequence: KFQSFIESCLVK, peptide start residue: 261) (UniProt Q9UKE5)”, for which the log2 fold change was -0.632. Turning to “SRM (peptide sequence: AAFVLPEFAR, peptide start residue: 286) (UniProt P19623)”, the log2 fold change stood at 0.362. “DCUN1D5 (peptide sequence: SMLALLLGR, peptide start residue: 164) (UniProt Q9BTE7)”: the log2 fold change came out at 1.45. On to “LIMK2 (peptide sequence: TLDFGLNVK, peptide start residue: 553) (UniProt P53671)”, for which the log2 fold change was -1.38. Then “PARK7 (peptide sequence: VTVAGLAGKDPVQCSR, peptide start residue: 33) (UniProt Q99497)”, with 0.199; and “EIF2B1 (peptide sequence: VAQTGQDLK, peptide start residue: 259) (UniProt Q14232)”, with 0.366. Regarding “UniProt Q13043 (peptide sequence: ATATQLLQHPFVR, peptide start residue: 270)”, the log2 fold change is -3.53. In the case of “VRK1 (peptide sequence: DILLQGLK, peptide start residue: 322) (UniProt Q99986)” it was -0.866. As for “UniProt P19784 (peptide sequence: HLVSPEALDLLDKLLR, peptide start residue: 292)”, the log2 fold change is -2.25. Turning to “PRKACB (peptide sequence: QIEHTLNEK, peptide start residue: 85) (UniProt P22694)”, the log2 fold change amounted to 1.81.

As for “MAP4K2 (peptide sequence: ALLTQLLDK, peptide start residue: 280) (UniProt Q12851)”, the log2 fold change is -0.962. “UniProt O75582 (peptide sequence: VGIENFELLK, peptide start residue: 44)”: the log2 fold change was -0.481. As for “ULK2 (peptide sequence: IADFGFAR, peptide start residue: 163) (UniProt Q8IYT8)”, the log2 fold change is -1.68. Regarding “OSBPL3 (peptide sequence: YWSTNAHEIEGTVFDR, peptide start residue: 727) (UniProt Q9H4L5)”, the log2 fold change is -1.33. On to “XRCC6 (peptide sequence: LGSLVDEFK, peptide start residue: 518) (UniProt P12956)”, for which the log2 fold change was -0.499. Regarding “MED12 (peptide sequence: NVSFNPAK, peptide start residue: 61) (UniProt Q93074)”, the log2 fold change is 0.555. For “UniProt P45983 (peptide sequence: MLVIDASK, peptide start residue: 301)”, the log2 fold change was -1.77. With “UniProt P49674 (peptide sequence: FDDKPDYSYLR, peptide start residue: 260)”, the log2 fold change is -0.398. In the case of “CDK5 (peptide sequence: DLKPQNLLINR, peptide start residue: 126) (UniProt Q00535)” it was -3.41; in that of “RIPK2 (peptide sequence: KTEYPDVAWPLR, peptide start residue: 110) (UniProt O43353)”, -0.494; in that of “SLK (peptide sequence: LADFGVSAK, peptide start residue: 171) (UniProt Q9H2G2)”, -3.91. In the case of “CEP170 (peptide sequence: SDSEATISR, peptide start residue: 1165) (UniProt Q5SW79)” it was 0.41. On to “UniProt P61962 (peptide sequence: LMWIPDTK, peptide start residue: 74)”, for which the log2 fold change came to 0.374. “UniProt Q9P289 (peptide sequence: NNPPTLVGDFTK, peptide start residue: 234)”: the log2 fold change is -1.31.

As for “RPL5 (peptide sequence: GAVDGGLSIPHSTK, peptide start residue: 165) (UniProt P46777)”, the log2 fold change was found to be 0.307.

With “PITPNB (peptide sequence: GTSAADV, peptide start residue: 265) (UniProt P48739)”, the log2 fold change is 0.354. With “UniProt Q6ICG6 (peptide sequence: KAAEPEVEVEVYRR, peptide start residue: 72)”, the log2 fold change is -1.02.
